Inconclusive results are not listed. Calls of active or inactive are those of the source. The calls were made as follows, unless noted: active = hit-call score of the fitted dose curve at least 0.9, where 1 is the maximum; inactive = score below 0.9.

Assay [1] can be described thus: ATG_NFI_CIS: Attagene CIS-FACTORIAL HepG2 Assay for human Nuclear Factor I (NFI) (AID 2282989). Conditions: HepG2 cis-regulatory reporter, NFI response element transcription; actives raise or lower the signal. An outline of the steps:
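Reporter transcription driven by endogenous transcription factors in HepG2 cells; 24 h treatment. Quantitation by labelled RT-PCR fragments on capillary electrophoresis, gain- or loss-of-signal relative to DMSO.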

The target of assay [2] is Myc proto-oncogene protein (Homo sapiens) (UniProt P01106). The assay is described as follows: ATG_Myc_CIS: Attagene CIS-FACTORIAL HepG2 Assay for human Myelocytomatosis (Myc) Proto-Oncogene Transcription Factor (AID 2282990). To be noted: HepG2, Attagene cis-reporter transcription factor activity; actives raise or lower the signal. The method in brief: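 DMSO-normalised, bidirectionally fitted reporter mRNA signal. HepG2 cells transfected with cis reporter constructs, treated 24 h; transcripts detected by RT-PCR, 6-FAM primer extension and CE.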

The nature of assay [3]: ATG_NF_kB_CIS: Attagene CIS-FACTORIAL HepG2 Assay for human Nuclear Factor Kappa B (NF-kB) (AID 2282991). Conditions: HepG2 Attagene cis-factorial NF-kB reporter mRNA; actives raise or lower the signal. An outline of the steps: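 Read-out: reporter transcript levels quantified by RT-PCR plus capillary electrophoresis of 6-FAM-labelled, HpaI-cut fragments. Transfected HepG2 cells, 24 h compound exposure, endogenous NF-kB-driven cis element; gain or loss scored versus DMSO.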

For assay [4], the target named is Cellular tumor antigen p53 (Homo sapiens) (UniProt P04637). Briefly: ATG_p53_CIS: Attagene CIS-FACTORIAL HepG2 Assay for human p53 Transcription Factor (AID 2282994). Conditions: HepG2 p53 cis-element reporter, Attagene mRNA; actives raise or lower the signal. The method in brief:
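HepG2 cells transiently transfected with cis-regulated multiple reporter transcription units, dosed 24 h. Reporter mRNA measured by RT-PCR, 6-FAM primer extension, HpaI digestion and capillary electrophoresis; bidirectional fit relative to DMSO.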

Assay [5] addresses human Peroxisome Proliferator-activated Receptor alpha (PPARa), PPARA (gene 5465) (UniProt Q07869). Briefly: ATG_PPARa_TRANS: Attagene TRANS-FACTORIAL HepG2 Assay for human Peroxisome Proliferator-activated Receptor alpha (PPARa) (AID 2283001; active = hit-call score of the fitted dose curve at least 0.9, where 1 is the maximum). An outline of the steps: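 Gain-of-signal endpoint: reporter mRNA induction relative to DMSO, detected by fluorescent RT-PCR and capillary electrophoresis. HepG2 cells transiently carried GAL4-UAS-driven reporter units plus NR-Gal4 fusion; exposure lasted 24 h.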

Assay [6] addresses Retinoic acid receptor alpha (Homo sapiens) (UniProt P10276). Briefly: ATG_RARa_TRANS: Attagene TRANS-FACTORIAL HepG2 Assay for human Retinoic Acid Receptor alpha (RARa) (AID 2283005; active = hit-call score of the fitted dose curve at least 0.9, where 1 is the maximum). The method in brief:
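HepG2 cells transiently transfected with multiple reporter units expressing chimeric RARα-GAL4 fusion, with GAL4-UAS-driven reporters. After 24 h compound exposure, reporter mRNA induction quantified by RT-PCR and capillary electrophoresis with fluorescent labeling; gain-of-signal fitted relative to DMSO control.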

For assay [7], the target named is Nuclear receptor subfamily 1 group I member 2 (Homo sapiens) (UniProt O75469). The assay is described as follows: ATG_PXR_TRANS: Attagene TRANS-FACTORIAL HepG2 Assay for human Pregnane X Receptor (PXR) (AID 2283008; active = hit-call score of the fitted dose curve at least 0.9, where 1 is the maximum). The method in brief: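 HepG2 cells transiently transfected with GAL4-UAS reporter units and PXR-Gal4 chimera, exposed 24 h. Reporter mRNA quantified by RT-PCR, fluorescent labelling, HpaI digestion and capillary electrophoresis; gain of signal vs DMSO.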

Assay [8] concerns the target human Retinoic Acid Receptor gamma (RARg), RARG (gene 5916) (UniProt P13631). Briefly: ATG_RARg_TRANS: Attagene TRANS-FACTORIAL HepG2 Assay for human Retinoic Acid Receptor gamma (RARg) (AID 2283009; active = hit-call score of the fitted dose curve at least 0.9, where 1 is the maximum). An outline of the steps: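 HepG2 transiently transfected with GAL4-UAS reporter units and chimeric NR-Gal4 constructs; 24 h compound exposure. Reporter mRNA quantified by RT-PCR, FAM labeling, HpaI digestion and capillary electrophoresis; gain-of-signal versus DMSO.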

Assay [9] is described as follows: ATG_NRF2_ARE_CIS: Attagene CIS-FACTORIAL HepG2 Assay for human Nuclear Factor Erythroid 2 Related Factor 2 (NFR2) response to Antioxidant Response Elements (ARE) (AID 2282992).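 As to AC50: reporter mRNA level measured by RT-PCR and capillary electrophoresis fluorescence.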 To be noted: HepG2 Attagene ARE/NRF2 reporter, transcription factor activity; actives raise or lower the signal. An outline of the steps:
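HepG2 cells transiently transfected with multiplexed cis-element reporter constructs, 24 h after chemical dosing; reporter mRNA quantified by RT-PCR, fluorescent primer extension, HpaI digestion and capillary electrophoresis. Bidirectional fit relative to DMSO.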

A short description of assay [10]: ATG_Oct_MLP_CIS: Attagene CIS-FACTORIAL HepG2 Assay for human Octamer-Binding Transcription Factor (Oct) (AID 2282993). Conditions: HepG2 Attagene cis-factorial Oct reporter, mRNA; actives raise or lower the signal. The method in brief: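 Transfected HepG2 cells, 24 h treatment. Reporter mRNA quantified by RT-PCR–capillary electrophoresis; bidirectional fitting against DMSO.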

The target of assay [11] is human Peroxisome Proliferator-activated Receptor delta (PPARd), PPARD (gene 5467) (UniProt Q03181). The assay is described as follows: ATG_PPARd_TRANS: Attagene TRANS-FACTORIAL HepG2 Assay for human Peroxisome Proliferator-activated Receptor delta (PPARd) (AID 2283002; active = hit-call score of the fitted dose curve at least 0.9, where 1 is the maximum). An outline of the steps:
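Measured quantity: GAL4-UAS reporter transcript induction in HepG2 after 24 h chemical dosing, with NR-Gal4 chimeras supplied by transient transfection. Detection by RT-PCR and capillary electrophoresis; upward fit against DMSO.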

Assay [12] concerns the target Peroxisome proliferator-activated receptor gamma (Homo sapiens) (UniProt P37231). The assay is described as follows: ATG_PPARg_TRANS: Attagene TRANS-FACTORIAL HepG2 Assay for human Peroxisome Proliferator-activated Receptor-gamma (PPARg) (AID 2283007; active = hit-call score of the fitted dose curve at least 0.9, where 1 is the maximum). An outline of the steps: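 Read-out: reporter mRNA induction, detected by fluorescence after RT-PCR and capillary electrophoresis. Transiently transfected human HepG2 liver cells carrying a chimeric NR-Gal4 construct were dosed for 24 h; activity was fitted upward relative to DMSO.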

For assay [13], the target named is human Retinoic Acid Receptor beta (RARb), RARB (gene 5915) (UniProt P10826). Briefly: ATG_RARb_TRANS: Attagene TRANS-FACTORIAL HepG2 Assay for human Retinoic Acid Receptor beta (AID 2283004; active = hit-call score of the fitted dose curve at least 0.9, where 1 is the maximum). An outline of the steps:
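HepG2 cells were transiently transfected with GAL4-UAS reporter units that report activity of exogenous chimeric NR-Gal4 proteins, then exposed to compound for 24 h. Reporter mRNA was quantified by RT-PCR with capillary electrophoresis fluorescence, as gain of signal over DMSO.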

Assay [14] has as its target human RAR-related Orphan Receptor beta (RORb), RORB (gene 6096) (UniProt Q92753). The assay is described as follows: ATG_RORb_TRANS: Attagene TRANS-FACTORIAL HepG2 Assay for human RAR-related Orphan Receptor beta (RORb) (AID 2283010; active = hit-call score of the fitted dose curve at least 0.9, where 1 is the maximum). An outline of the steps:
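HepG2 cells transiently transfected with GAL4-UAS reporter units expressing chimeric NR-Gal4 protein; reporter mRNA measured 24 h after dosing by RT-PCR, 6-FAM labelling and capillary electrophoresis. Gain-of-signal fitted relative to DMSO baseline.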

Chain of human Peroxisome Proliferator-activated Receptor alpha (PPARa), PPARA (gene 5465) (Q07869 whole entry, looked up, the tested form may be a part): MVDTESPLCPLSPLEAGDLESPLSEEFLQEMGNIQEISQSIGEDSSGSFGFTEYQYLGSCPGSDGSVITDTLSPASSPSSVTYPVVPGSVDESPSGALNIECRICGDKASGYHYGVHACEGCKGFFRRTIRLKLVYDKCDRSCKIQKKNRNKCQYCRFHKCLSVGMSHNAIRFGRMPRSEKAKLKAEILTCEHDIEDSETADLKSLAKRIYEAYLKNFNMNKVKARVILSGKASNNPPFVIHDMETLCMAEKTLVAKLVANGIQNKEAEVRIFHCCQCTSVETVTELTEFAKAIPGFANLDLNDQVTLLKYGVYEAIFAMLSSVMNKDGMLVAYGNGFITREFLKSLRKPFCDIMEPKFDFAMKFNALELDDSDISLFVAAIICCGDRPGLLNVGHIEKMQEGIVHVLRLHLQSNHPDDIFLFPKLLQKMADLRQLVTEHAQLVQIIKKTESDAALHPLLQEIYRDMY
Chain of human Peroxisome Proliferator-activated Receptor delta (PPARd), PPARD (gene 5467) (Q03181 whole entry, looked up, the tested form may be a part): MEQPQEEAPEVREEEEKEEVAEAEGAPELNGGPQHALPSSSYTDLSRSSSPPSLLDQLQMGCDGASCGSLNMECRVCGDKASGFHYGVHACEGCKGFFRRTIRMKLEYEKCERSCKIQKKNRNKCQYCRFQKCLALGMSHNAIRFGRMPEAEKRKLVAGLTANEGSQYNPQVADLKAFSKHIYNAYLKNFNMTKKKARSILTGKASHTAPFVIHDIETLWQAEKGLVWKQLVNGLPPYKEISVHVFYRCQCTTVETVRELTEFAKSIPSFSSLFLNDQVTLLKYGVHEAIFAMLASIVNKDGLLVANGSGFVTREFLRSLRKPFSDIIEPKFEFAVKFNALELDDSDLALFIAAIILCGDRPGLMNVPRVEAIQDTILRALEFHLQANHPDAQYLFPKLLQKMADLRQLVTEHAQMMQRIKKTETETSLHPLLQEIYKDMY
Chain of Cellular tumor antigen p53 (Homo sapiens) (P04637 whole entry, looked up): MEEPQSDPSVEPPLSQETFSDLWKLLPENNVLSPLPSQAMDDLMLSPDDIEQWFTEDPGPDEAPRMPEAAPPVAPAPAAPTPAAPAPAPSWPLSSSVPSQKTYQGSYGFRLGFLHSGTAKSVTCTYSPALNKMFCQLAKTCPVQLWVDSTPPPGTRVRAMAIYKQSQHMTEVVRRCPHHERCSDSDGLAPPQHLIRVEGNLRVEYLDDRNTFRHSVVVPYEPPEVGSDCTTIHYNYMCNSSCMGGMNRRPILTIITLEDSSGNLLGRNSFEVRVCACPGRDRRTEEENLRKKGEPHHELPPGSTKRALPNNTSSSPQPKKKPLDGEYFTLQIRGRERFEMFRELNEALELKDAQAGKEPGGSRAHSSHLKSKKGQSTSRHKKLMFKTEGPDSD
Chain of Myc proto-oncogene protein (Homo sapiens) (P01106 whole entry, looked up): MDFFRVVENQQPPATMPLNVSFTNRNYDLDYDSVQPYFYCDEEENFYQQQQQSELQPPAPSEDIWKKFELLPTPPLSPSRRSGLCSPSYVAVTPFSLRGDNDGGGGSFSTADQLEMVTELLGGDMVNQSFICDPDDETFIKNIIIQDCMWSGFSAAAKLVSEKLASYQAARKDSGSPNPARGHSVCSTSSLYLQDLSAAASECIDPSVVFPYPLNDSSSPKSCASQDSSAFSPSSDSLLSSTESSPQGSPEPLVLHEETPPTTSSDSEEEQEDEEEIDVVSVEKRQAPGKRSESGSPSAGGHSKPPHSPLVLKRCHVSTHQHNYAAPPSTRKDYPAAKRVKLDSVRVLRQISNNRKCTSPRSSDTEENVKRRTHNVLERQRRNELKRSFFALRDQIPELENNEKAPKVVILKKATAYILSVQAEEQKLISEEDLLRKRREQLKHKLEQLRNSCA
Chain of human Retinoic Acid Receptor beta (RARb), RARB (gene 5915) (P10826 whole entry, looked up, the tested form may be a part): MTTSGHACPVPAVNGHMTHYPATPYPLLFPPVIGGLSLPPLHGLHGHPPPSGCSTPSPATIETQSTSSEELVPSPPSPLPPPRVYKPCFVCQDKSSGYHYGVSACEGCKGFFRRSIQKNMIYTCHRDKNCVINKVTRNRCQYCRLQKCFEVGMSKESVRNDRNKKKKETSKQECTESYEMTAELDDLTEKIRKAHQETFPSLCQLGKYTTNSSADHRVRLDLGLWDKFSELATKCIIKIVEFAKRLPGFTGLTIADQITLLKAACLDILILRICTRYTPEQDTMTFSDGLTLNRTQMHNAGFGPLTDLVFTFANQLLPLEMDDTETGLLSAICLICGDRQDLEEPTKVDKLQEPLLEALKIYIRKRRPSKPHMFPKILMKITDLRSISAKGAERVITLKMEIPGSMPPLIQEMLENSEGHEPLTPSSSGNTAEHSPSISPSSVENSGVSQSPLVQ
Chain of Nuclear receptor subfamily 1 group I member 2 (Homo sapiens) (O75469 whole entry, looked up, the tested form may be a part): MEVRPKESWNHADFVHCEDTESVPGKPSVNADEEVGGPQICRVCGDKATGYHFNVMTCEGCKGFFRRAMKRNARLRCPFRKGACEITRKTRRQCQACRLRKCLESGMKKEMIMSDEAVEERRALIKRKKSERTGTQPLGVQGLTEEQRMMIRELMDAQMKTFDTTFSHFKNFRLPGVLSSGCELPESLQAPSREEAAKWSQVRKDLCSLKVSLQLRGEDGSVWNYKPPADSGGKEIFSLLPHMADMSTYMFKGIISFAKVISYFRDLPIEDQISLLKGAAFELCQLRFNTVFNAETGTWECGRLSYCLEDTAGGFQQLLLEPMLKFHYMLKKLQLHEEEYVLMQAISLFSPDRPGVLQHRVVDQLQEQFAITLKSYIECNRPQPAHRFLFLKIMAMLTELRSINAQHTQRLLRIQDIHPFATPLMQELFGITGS
Chain of human Retinoic Acid Receptor gamma (RARg), RARG (gene 5916) (P13631 whole entry, looked up, the tested form may be a part): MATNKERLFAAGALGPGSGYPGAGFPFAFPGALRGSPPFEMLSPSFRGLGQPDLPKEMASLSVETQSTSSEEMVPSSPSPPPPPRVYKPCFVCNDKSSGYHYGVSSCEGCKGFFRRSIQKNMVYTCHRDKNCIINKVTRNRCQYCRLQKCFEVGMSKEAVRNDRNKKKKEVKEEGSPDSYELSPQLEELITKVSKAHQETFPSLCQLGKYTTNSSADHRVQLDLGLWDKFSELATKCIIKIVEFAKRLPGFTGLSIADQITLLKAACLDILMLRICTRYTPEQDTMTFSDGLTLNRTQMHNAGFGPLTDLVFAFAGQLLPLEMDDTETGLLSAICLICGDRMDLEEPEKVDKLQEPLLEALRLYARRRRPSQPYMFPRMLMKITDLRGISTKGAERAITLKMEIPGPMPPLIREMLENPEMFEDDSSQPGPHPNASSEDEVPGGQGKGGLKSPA
Chain of Retinoic acid receptor alpha (Homo sapiens) (P10276 whole entry, looked up, the tested form may be a part): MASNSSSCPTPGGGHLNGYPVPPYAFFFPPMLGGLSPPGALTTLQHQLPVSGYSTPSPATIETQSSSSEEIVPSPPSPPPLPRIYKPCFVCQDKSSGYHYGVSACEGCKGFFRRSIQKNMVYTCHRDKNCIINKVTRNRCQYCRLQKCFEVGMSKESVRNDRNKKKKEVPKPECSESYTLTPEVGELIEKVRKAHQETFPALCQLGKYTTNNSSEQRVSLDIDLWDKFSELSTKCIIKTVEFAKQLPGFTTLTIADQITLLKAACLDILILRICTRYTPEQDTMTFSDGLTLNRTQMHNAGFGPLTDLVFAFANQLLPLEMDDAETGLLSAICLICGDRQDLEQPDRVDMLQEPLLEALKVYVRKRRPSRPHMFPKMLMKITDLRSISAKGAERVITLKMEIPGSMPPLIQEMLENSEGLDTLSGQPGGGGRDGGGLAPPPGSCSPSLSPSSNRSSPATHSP
Chain of human RAR-related Orphan Receptor beta (RORb), RORB (gene 6096) (Q92753 whole entry, looked up, the tested form may be a part): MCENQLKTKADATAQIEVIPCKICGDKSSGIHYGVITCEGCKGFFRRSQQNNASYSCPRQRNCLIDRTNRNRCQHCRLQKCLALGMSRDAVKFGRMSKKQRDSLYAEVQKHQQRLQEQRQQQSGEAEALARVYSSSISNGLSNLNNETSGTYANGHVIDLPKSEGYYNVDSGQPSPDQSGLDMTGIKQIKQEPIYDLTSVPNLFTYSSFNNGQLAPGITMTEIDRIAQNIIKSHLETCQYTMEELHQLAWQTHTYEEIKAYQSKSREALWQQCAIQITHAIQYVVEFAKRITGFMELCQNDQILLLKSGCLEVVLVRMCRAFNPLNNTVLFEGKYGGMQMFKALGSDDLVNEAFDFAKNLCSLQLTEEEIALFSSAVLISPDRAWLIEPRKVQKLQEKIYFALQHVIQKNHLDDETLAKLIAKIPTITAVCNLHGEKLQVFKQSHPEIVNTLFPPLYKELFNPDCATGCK
Chain of Peroxisome proliferator-activated receptor gamma (Homo sapiens) (P37231 whole entry, looked up, the tested form may be a part): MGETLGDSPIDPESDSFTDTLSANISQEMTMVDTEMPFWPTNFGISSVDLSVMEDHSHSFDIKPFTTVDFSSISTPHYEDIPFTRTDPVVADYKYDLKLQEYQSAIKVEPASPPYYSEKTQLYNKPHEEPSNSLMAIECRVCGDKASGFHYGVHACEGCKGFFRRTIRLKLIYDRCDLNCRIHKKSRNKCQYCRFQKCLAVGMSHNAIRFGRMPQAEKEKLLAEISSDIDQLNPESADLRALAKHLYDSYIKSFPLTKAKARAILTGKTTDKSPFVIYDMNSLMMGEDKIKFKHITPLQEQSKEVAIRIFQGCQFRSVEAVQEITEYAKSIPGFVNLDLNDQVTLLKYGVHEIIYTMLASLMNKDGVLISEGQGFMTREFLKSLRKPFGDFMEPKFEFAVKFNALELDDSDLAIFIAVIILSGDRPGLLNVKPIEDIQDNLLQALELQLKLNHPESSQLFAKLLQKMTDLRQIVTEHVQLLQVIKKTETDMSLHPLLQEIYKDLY

Take `NC(=O)NNC(N)=O`: the compound was classed as inactive in [1], in [2], in assay [3], in assay [4], in assay [5] and in assay [6]. Also, the outcome in assay [7] and in assay [8] was inactive.

With `O=C(Nc1ccccc1)c1ccccc1O`, the compound was called inactive in assay [1], in [2], in assay [9], in assay [4], in [5] and in assay [11]. Besides, the result in assay [6] and in assay [8] was inactive. The figures for the AC50 in assay [10] and in assay [12] were 48.3 µM (active) and 55.9 µM (active), respectively.

For `CC/C=C\CCOC(=O)CCCCC`, the call in [1], in assay [2], in [3], in [10], in [4] and in assay [5] was inactive. Besides, the result in [13], in assay [6] and in [7] was inactive.

`CC1=NC(C)OC1C` (stereo unspecified): the compound was called inactive in [1], in assay [2], in assay [10], in assay [5], in assay [13] and in assay [6]. Further, the compound was called inactive in assay [12]. Besides, the AC50 in [9] was 42.5 µM (active); in [4], 167 µM (active).

In the case of `CC(=O)OC(C)C`, the compound was classed as inactive in assay [1], in assay [2], in assay [9], in [10], in assay [4] and in [11]. Moreover, the result in assay [6], in [12], in assay [7] and in assay [8] was inactive.

For `C=C1[C@H]2CC[C@@H]3[C@H]2C(C)(C)CCC[C@]13C`, the result in assay [1], in [2], in [9], in [10], in [4] and in assay [11] was inactive. Moreover, the outcome in [13], in assay [12], in [7] and in [8] was inactive.

Regarding `CCN(CCC#N)c1ccc(N=Nc2c(Cl)cc([N+](=O)[O-])cc2Cl)cc1`, the call in assay [1], in assay [2], in [9], in assay [10], in [4] and in [5] was inactive. The compound was called inactive in assay [11] and in [8]. For the same compound, the AC50 is 16.3 µM (active) in [12] and 1.05 µM (active) in assay [7].

`CCC(C)(C)C1CCCCC1OC(C)=O` (stereo unspecified): the compound was called inactive in assay [1], in assay [2], in assay [10], in assay [4], in assay [11] and in [13]. Moreover, the compound was classed as inactive in assay [12], in [7] and in assay [8]. Moreover, the AC50 in assay [9] was 134 µM (active).

With `CN(C)CCCN(C)C`, the call in assay [1], in assay [2], in [9], in [10], in assay [4] and in assay [11] was inactive. Also, the outcome in [13], in assay [6], in assay [12], in assay [7] and in [14] was inactive.

Consider `CNC(=S)NN`, for which the result in assay [1], in [2], in [9], in assay [10], in assay [4] and in [11] was inactive. In addition, the call in assay [13], in assay [6], in assay [8] and in assay [14] was inactive.

`CC1=NN(c2cc(S(=O)(=O)O)ccc2Cl)C(=O)C1N=Nc1ccccc1` (stereo unspecified): the result in assay [1], in assay [2], in assay [9], in assay [10], in assay [4] and in [5] was inactive. Further, the outcome in assay [12], in assay [7], in assay [8] and in [14] was inactive.

Consider `CC(=O)[C@@]1(O)CC[C@H]2[C@@H]3C[C@H](C)C4=CC(=O)C=C[C@]4(C)[C@@]3(F)[C@@H](O)C[C@@]21C`, for which the call in [1], in assay [2], in [9], in assay [10], in assay [4] and in [5] was inactive. Also, the result in assay [11], in assay [6] and in assay [7] was inactive.

Source of the values: PubChem BioAssay (EPA / NIEHS).
